# From the supplement of paper PMC6555819
# Experiments:
# Test in all cases: PBM binding z-score (relative to random genomic background probes); higher = stronger binding; sequences stand for … in GC…GCGATTGACAGCGTAGAATGAAGG
# [1] = test system: RARb homodimer (NR concentration 270 nM)
# Summary of the method: (§1)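 Binding buffer was PBS pH 7.4 with 2% milk, 0.02% Triton X-100, 1 mM DTT, 0.2 mg/mL BSA and 0.4 mg/ml salmon testes DNA. In it, ligand-free nuclear receptor dimers were incubated 1 h on custom Agilent 4×180K protein-binding microarrays carrying double-stranded probes. Antibodies against each partner (one per run) detected binding, and z-scores were calculated against random background probes after regression normalization of scanned fluorescence.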
# [2] = test system: RARg:RXRa (NR concentration 270 nM, RXRa partner concentration 90 nM)
# Summary of the method: as §1
# [3] = test system: RARg homodimer (NR concentration 270 nM)
# Summary of the method: as §1
# [4] = test system: RXRa DBDmut IVT, anti-RXR (DBD mutation: RXRa K156A/R161A, NR concentration 90 nM)
# Summary of the method: as §1
# [5] = test system: RXRa homodimer (NR concentration 180 nM)
# Summary of the method: as §1
# [6] = test system: THRa:RXRa (NR concentration 90 nM, RXRa partner concentration 90 nM)
# Summary of the method: as §1
# [7] = test system: THRa homodimer (NR concentration 90 nM)
# Summary of the method: as §1
# [8] = test system: VDR homodimer (NR concentration 270 nM)
# Summary of the method: as §1
Sequence,PBM binding z-score [1],PBM binding z-score [2],PBM binding z-score [3],PBM binding z-score [4],PBM binding z-score [5],PBM binding z-score [6],PBM binding z-score [7],PBM binding z-score [8]
CCTTACGGGTCACGAGGCTATAGCACGACGAGCG,3.24,5.45,5,0.992,6.22,3.16,0.466,0.849
ATCGAAAGGTCGAGGTGAGTGTAGAGAAAGGGAA,2.96,4.37,4.06,0.896,4.28,3.21,0.885,0.854
ATAAGTAGGTTATCGGGTCATTCAGTTTGCGCAT,3.12,3.44,2.43,1.57,3.55,3.29,2.93,4.49
TAGCCTAAGTCATTCAGGGGCCAGTATAGAAAGC,0.772,1.72,0.386,-0.0569,0.191,0.835,-0.418,-0.452
CGTCCAAGGTCATAGCAGGTCAGTGAAGACAGAT,4.65,6.19,6.53,3.91,5.72,4.99,2.79,3.76
GTACCAAGGTTAATAGGTCGTTGATGAGTAGGCG,2.14,3.29,2.07,0.518,2.5,1.68,0.196,0.941
TCGAGTAGGTTACCAATGGGGCACTCAGCTTTCT,0.601,1.21,0.434,0.0606,0.428,0.0127,-0.648,-0.704
ACAGACAGGTCATGAAGGTAACTCAGGCTATCAT,3.05,4.63,4.19,1.69,4.56,3.12,0.575,1.23
TCTGCTAGGTCAACGATGGACAGCTAATCTGCTA,2.79,3.82,4.71,0.955,2.5,2.86,0.203,-0.736
TGAATGAGGTTATAAGAACAGGGAACGTTGCAAA,-0.0181,1.21,1,0.468,1.89,1.62,0.00377,0.365
CCCGAAAGGTCGTGCTCAGGTGAGTATACCAAAC,2.89,5.06,4.02,2.2,4.95,4.1,1.71,1.48
ATCTCTAGGTAAAGCTAGTTCAGTGAATGCAAAT,0.208,0.0635,0.23,-0.0872,0.134,1.15,0.00789,0.525
CCAGAGAGGTGAGAAGGTAACTCAGCCTCGATTA,1.31,1.52,1.22,0.0821,1.05,1.19,0.396,0.477
ACTTACGGGTCAACGAGGTAATAGCACGCGTATA,3.07,5.4,5.19,2.15,6.11,4,0.859,1.79
TCTAGTAGATCAAGCAGGTTAAGAAAGCCTGAGT,-0.158,-0.256,-0.373,0.554,0.16,0.0974,-0.707,-0.397
TCATATAGATAAATGCTAGGTGAAAGTCCGATCT,0.00895,0.12,0.317,1.66,0.786,0.626,0.378,0.203
CCGACTGGGGCAGAAAGGGTACCATACCATCCGG,0.624,0.0836,0.273,-1.36,0.143,-0.36,-0.53,-0.349
TCTCGGAGGACACGAAAGATCAGAGCTCGACATC,0.303,0.634,1.18,0.716,0.321,1.2,0.159,-0.53
GCAAGTTGGTCAGTAAAAGGTCACACACCGGTCG,5.2,5.36,4.48,0.685,5.47,3.61,1.82,1.96
TCTTGTATATCAAGCAGGTTAAGAAAGCCTGAGT,0.552,0.261,-0.15,0.788,0.587,0.47,-0.282,0.228
ATATCTAGGTTAGCTGGGGTCATTCAGACTAGGC,3.96,4.04,3.18,1.88,5.32,5.07,3.53,5.14
CATACAGGGTTAGCTAGGCCAGAGTAGGGACGGC,0.276,0.782,0.633,-0.487,0.914,0.66,-0.483,-0.636
CCAGACATGTGAAAGGTAACTCAGTCTGGTACGC,0.0662,0.308,0.362,0.289,0.767,0.162,-0.146,0.204
CCTAGCATGCCAATCTGGGTCACTCAAGGCTTGA,1.86,0.768,0.691,0.255,0.917,2.93,0.266,-0.104
CCTGCTACGTCATGGTCAGCTAATCTACAGTATG,-0.0724,0.00255,-0.0549,0.43,-0.184,-0.381,-0.695,-0.512
TATACAGGGTCAAAGGCCAGAGTTCGAATGTCGA,3.91,5.81,5.41,3.27,7.53,3.61,1.03,4.77
AATACACGGTCACTAGGCCAGAGTAGGTACGAAT,1.85,1.78,2.19,0.0529,0.672,0.48,-0.267,0.314
TCTGCTAGGTCACTTGGTCAGCTAACGAGCTGCC,3.07,4.03,4.52,1.54,2.41,2.58,0.574,0.129
